ChEMBL document CHEMBL2218924, “A broad activity screen in support of a chemogenomic map for kinase signalling research and drug discovery” (Biochem J, 2013)

How the values were obtained:
[1] = biological target: Tyrosine-protein kinase SYK (Homo sapiens) (UniProt P43405); conditions: at 10 µM
[2] = biological target: T1, Mitogen-activated protein kinase kinase kinase 7 (Homo sapiens) (UniProt O43318); conditions: at 1 µM
T1 sequence (whole entry): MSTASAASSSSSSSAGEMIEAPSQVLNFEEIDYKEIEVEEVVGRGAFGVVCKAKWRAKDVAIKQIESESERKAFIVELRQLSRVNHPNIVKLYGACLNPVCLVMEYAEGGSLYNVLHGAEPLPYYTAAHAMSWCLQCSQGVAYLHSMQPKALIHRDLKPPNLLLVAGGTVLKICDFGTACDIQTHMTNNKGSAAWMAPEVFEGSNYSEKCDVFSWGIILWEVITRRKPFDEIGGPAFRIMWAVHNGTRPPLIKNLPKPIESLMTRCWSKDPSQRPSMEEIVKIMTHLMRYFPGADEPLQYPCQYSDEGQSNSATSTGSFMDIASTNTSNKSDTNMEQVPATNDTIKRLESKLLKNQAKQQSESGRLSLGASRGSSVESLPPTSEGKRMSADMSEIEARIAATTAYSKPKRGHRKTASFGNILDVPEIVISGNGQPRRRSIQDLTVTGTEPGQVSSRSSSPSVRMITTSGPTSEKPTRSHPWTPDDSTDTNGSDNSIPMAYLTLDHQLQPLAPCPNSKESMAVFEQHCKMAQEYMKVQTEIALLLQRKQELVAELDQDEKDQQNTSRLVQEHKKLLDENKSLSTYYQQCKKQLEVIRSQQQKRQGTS

[3] = biological target: T1, Mitogen-activated protein kinase kinase kinase 7 (Homo sapiens); conditions: at 10 µM
[4] = biological target: T2, Serine/threonine-protein kinase TAO1 (Homo sapiens) (UniProt Q7L7X3); conditions: at 1 µM
T2 sequence (whole entry): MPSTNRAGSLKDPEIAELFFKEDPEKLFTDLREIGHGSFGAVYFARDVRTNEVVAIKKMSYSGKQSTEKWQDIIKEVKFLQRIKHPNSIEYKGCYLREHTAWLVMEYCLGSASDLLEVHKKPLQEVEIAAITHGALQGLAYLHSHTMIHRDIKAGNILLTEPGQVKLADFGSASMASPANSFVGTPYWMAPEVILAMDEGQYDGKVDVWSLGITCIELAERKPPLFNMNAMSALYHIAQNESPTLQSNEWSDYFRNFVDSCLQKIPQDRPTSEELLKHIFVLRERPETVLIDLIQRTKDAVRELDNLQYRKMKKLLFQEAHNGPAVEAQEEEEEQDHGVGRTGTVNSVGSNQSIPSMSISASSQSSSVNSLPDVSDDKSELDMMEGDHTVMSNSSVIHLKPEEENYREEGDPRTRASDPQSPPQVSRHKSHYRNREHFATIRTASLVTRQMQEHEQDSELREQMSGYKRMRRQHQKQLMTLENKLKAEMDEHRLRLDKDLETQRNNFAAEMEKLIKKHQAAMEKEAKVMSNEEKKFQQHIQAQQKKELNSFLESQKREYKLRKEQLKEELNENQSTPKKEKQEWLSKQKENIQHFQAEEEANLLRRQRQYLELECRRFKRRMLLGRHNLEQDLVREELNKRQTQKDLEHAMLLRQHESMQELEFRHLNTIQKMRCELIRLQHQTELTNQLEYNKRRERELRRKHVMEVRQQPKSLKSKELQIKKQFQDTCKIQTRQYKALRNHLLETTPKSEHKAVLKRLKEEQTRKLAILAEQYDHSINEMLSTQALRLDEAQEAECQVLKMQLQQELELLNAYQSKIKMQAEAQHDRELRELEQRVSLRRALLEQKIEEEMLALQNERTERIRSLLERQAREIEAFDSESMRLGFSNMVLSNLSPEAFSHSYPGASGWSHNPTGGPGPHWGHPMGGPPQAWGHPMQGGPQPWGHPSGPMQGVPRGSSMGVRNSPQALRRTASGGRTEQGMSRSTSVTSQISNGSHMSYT

[5] = biological target: T2, Serine/threonine-protein kinase TAO1 (Homo sapiens); conditions: at 10 µM
[6] = biological target: T3, Serine/threonine-protein kinase TAO2 (Homo sapiens) (UniProt Q9UL54); conditions: at 1 µM
T3 sequence (whole entry): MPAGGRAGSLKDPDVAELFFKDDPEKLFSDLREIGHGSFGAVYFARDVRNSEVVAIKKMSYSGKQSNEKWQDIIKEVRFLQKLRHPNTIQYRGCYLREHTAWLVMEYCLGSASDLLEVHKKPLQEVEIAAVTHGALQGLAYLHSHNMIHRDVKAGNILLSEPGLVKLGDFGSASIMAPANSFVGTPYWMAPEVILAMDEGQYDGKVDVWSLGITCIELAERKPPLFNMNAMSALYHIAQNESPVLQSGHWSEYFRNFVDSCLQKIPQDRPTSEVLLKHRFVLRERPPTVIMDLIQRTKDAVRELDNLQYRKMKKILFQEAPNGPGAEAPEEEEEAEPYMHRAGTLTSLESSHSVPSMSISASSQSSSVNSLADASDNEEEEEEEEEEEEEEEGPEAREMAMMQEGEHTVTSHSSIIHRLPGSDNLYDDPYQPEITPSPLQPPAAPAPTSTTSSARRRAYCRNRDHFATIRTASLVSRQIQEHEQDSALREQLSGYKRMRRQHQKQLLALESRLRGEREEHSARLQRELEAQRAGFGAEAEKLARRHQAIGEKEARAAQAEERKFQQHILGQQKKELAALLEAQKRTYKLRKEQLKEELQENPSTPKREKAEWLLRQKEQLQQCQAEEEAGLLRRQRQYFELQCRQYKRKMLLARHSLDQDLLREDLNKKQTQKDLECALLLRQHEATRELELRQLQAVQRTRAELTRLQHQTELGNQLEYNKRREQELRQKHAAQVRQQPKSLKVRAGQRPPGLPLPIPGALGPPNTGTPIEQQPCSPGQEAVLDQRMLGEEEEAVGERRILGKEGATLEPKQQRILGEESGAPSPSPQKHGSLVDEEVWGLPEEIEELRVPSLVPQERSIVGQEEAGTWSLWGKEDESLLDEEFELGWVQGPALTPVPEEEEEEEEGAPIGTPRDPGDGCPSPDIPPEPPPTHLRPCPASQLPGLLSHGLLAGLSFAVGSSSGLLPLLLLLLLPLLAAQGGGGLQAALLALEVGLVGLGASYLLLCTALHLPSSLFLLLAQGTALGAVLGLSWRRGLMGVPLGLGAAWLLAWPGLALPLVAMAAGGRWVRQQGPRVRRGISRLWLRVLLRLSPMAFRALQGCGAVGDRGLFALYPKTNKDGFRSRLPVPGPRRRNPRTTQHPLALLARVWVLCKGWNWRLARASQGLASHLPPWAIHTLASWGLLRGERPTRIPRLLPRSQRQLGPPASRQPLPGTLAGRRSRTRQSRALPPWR

[7] = biological target: T3, Serine/threonine-protein kinase TAO2 (Homo sapiens); conditions: at 10 µM
[8] = biological target: T4, Serine/threonine-protein kinase TAO3 (Homo sapiens) (UniProt Q9H2K8); conditions: at 1 µM
T4 sequence (whole entry): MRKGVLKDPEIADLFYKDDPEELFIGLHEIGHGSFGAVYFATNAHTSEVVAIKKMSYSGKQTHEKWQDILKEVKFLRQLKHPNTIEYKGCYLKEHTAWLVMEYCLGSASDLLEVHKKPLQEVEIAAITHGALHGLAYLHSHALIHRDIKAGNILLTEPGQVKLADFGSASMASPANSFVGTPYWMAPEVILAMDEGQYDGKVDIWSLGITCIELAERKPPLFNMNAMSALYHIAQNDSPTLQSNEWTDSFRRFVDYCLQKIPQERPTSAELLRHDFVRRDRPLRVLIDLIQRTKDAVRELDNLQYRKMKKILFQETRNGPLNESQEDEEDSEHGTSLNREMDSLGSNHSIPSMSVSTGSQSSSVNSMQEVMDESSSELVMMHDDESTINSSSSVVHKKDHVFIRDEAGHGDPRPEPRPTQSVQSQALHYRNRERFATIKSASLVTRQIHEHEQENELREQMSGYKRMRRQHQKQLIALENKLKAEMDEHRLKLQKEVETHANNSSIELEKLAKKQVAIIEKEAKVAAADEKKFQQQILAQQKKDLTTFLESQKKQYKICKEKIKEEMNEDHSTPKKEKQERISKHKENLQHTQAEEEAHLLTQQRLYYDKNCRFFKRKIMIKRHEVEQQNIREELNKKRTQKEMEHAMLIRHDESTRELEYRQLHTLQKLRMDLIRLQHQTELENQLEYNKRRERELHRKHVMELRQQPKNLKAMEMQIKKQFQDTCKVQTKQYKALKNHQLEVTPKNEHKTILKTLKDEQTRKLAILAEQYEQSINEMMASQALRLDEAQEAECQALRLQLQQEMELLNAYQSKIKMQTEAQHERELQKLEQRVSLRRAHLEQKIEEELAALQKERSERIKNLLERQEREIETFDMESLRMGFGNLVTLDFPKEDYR

[9] = biological target: T4, Serine/threonine-protein kinase TAO3 (Homo sapiens); conditions: at 10 µM
[10] = biological target: T5, Serine/threonine-protein kinase TBK1 (Homo sapiens) (UniProt Q9UHD2); conditions: at 1 µM
T5 sequence (whole entry): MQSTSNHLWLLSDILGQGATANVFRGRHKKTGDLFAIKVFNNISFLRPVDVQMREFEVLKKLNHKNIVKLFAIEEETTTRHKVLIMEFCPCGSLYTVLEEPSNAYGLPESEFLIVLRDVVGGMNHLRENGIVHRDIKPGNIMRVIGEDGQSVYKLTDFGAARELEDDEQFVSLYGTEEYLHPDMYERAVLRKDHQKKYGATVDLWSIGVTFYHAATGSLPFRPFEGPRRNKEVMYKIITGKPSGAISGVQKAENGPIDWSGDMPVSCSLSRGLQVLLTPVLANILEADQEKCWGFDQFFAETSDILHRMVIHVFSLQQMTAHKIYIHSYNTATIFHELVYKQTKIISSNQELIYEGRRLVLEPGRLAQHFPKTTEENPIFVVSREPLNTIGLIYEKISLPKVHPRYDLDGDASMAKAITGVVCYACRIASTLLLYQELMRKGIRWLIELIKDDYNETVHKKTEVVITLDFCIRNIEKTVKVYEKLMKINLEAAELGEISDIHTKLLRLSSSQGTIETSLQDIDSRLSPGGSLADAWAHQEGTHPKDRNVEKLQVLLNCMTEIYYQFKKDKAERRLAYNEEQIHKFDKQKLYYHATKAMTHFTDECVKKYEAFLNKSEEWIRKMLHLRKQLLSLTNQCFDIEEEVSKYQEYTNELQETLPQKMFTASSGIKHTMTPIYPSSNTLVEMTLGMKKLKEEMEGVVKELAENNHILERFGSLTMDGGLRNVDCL

Oc1ccc(Nc2nc(-c3ccc(Cl)cc3)cs2)cc1
residual activity [1]: 114% | residual activity [2]: 112% | residual activity [3]: 98% | residual activity [4]: 106% | residual activity [5]: 85% | residual activity [6]: 118% | residual activity [7]: 89% | residual activity [8]: 99% | residual activity [9]: 95% | residual activity [10]: 114%
